Screens (PubChem BioAssay)
RGS7-Gao reg: RGS7-Galphao binding modulators, primary screen, biochemical, multiplexed bead flow cytometry | Guanine nucleotide-binding protein G(o) subunit alpha (Homo sapiens), P09471 | actives lie on both sides | binding response (% of control), % at 10 µM | actives 0.35% (n = 220,000) | AID 1439, 2008; in the data active = binding response below about 49% or above about 150%; inconclusive = no clear call, values can overlap the other calls; inactive = in between;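 also: fluorescent Galphao held in activated GDP-AlF4 state binding bead-coupled RGS7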
Target sequence (P09471 whole entry, looked up): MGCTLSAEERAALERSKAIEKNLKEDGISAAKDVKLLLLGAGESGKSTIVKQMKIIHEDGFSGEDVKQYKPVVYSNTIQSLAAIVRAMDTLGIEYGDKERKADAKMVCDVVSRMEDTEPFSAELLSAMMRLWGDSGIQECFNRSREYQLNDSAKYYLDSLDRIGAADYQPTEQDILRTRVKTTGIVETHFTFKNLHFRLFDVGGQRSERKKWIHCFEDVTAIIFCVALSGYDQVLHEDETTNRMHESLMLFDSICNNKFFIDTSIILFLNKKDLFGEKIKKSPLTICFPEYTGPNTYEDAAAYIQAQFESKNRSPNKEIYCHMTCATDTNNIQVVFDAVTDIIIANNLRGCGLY
GSH fluor: compound fluorescence on glutathione beads, profiling panel, artefact control, biophysical, 488/530 nm, flow cytometry; GSH beads flow cytometry, compound fluorescence 488/530 nm; stronger effect = higher value; fluorescence (KMESF) at 10 µM; actives 0.25% (n = 190,000); AID 1776, 2009; in the data active = fluorescence above about 89;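 also: glutathione beads carrying GST-tagged Bcl family fusion proteins plus one bare bead set; values are compound well signal with DMSO vehicle wells as background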
Avidin bead fluor: green autofluorescence of compounds with avidin beads – biophysical, 488/530 nm, flow cytometry, artefact control, profiling panel; actives 0.38% (n = 220,000); compound fluorescence 488/530 nm; stronger effect = higher value; AID 1775, 2009; fluorescence (KMESF) at 10 µM; in the data active = fluorescence above about 47
RGS16-Gao HTS: modulators of RGS16 binding to Galphao, primary screen, biochemical, human proteins, multiplexed bead flow cytometry; Regulator of G-protein signaling 16 (Homo sapiens) + Guanine nucleotide-binding protein …; bead-based flow cytometry RGS16-Galphao binding, fluorescence; actives lie on both sides; binding response (% of control), % at 10 µM; actives 0.38% (n = 220,000); AID 1441, 2008; call rule not given here;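 also: Galphao activated by GDP with aluminum fluoride before binding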
Target sequence (O15492 whole entry, looked up): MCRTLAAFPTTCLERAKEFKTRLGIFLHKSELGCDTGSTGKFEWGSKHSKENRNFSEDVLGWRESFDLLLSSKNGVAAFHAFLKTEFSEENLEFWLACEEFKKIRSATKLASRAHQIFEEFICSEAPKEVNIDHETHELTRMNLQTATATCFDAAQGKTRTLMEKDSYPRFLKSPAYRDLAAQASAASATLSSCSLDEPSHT
Target sequence (P09471 whole entry, looked up): as the sequence (P09471 whole entry, looked up) above
RGS4-Gao reg: modulators of RGS4 binding to Galphao, primary screen, biochemical, multiplexed bead flow cytometry; binding response (% of control), % at 10 µM; actives 0.33% (n = 220,000); Guanine nucleotide-binding protein G(o) subunit alpha (Homo sapiens), P09471; actives lie on both sides; in the data active = binding response below about 49% or above about 150%; inactive = in between;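 also: fluorescent Galphao activated with aluminum fluoride binding bead-coupled RGS4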
RGS8-Gao: RGS8-Galphao binding modulators, primary screen, biochemical, multiplexed bead flow cytometry. actives lie on both sides. AID 1423, 2008. actives 0.34% (n = 220,000). response (percent of control binding), % at 10 µM. Guanine nucleotide-binding protein G(o) subunit alpha (Homo sapiens), P09471; in the data active = response below about 60% or above about 140%; inactive = in between;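 also: Galphao activated as the GDP aluminium fluoride complex binding bead-coupled RGS8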
Starred values were filed as active, the others as inactive; u = inconclusive; x = no result shown; [ ] = dose if it differs, or a comment. Compounds with a hit are over-represented: about 1.2% of the library has one in this group of screens.

SMILES	RGS7-Gao reg	GSH fluor	Avidin bead fluor	RGS16-Gao HTS	RGS4-Gao reg	RGS8-Gao
Cc1cc(C(F)F)nn1CC(=O)NC1C(=O)N2C(C(=O)O)=C(CSc3nnnn3C)CSC12 (stereo not drawn)	131.7	64	58*	100.7	112.8	96.7
O=C(O)c1cc2nc3c(c(C(F)(F)F)n2n1)CCc1ccccc1-3	1.4*	9	x	-6.0*	-11.5*	19.4*
Cc1ccc(-c2nnc(SCC(=O)N3CCCC3)o2)cc1	106.3	259*	17	98.7	99.0	98.4
CC(=O)C1=C(c2ccccc2)NC(=S)NC1c1ccc(O)c(O)c1 (stereo not drawn)	u	15	11	95.0	95.5	95.6
Cc1cc(C(=O)Nn2c(C)nc3ccccc3c2=O)ccc1[N+](=O)[O-]	101.2	12	12	95.2	95.4	98.7
Nc1ccc(Br)cc1Br	u	x	9	99.9	98.4	98.4
COc1ccc(C(=O)N/N=C(\C)CC(=O)Nc2cccc(C(F)(F)F)c2)cc1	u	x	69*	128.9	148.9	104.4
COc1ccc2nc(SCC(=O)Nc3ccccc3C)[nH]c2c1	109.7	19	64*	99.2	99.4	99.0
COc1ccc(NC(=S)NCCc2ccccc2)c(OC)c1	100.3	35	6	108.8	103.4	104.2
CC(=O)Nc1ccc(S(=O)(=O)N2CCN(c3ccccn3)CC2)cc1	111.4	25	65*	98.7	97.6	95.6
O=C(COC(=O)c1ccccc1Oc1ccccc1)NCc1ccco1	97.2	263*	7	92.4	90.7	100.7
CCc1nnc(NC(=O)C2CCCN2C(=O)NC2CCCCC2)s1 (stereo not drawn)	102.3	262*	8	99.8	101.7	100.3
COc1ccc(NC(=O)COC(=O)[C@@H](NC(=O)c2c(F)cccc2F)C(C)C)cc1	164.3*[activator]	13	12	142.3	150.4*[activator]	141.8*[activator]
O=S(=O)(Nc1ccc(Cc2ccncc2)cc1)c1ccc(Br)cc1	15.0*	20	-2	1.0*	22.0*	12.2*
CCOc1cc(C(=S)N2CCOCC2)ccc1OS(=O)(=O)c1ccc(NC(C)=O)cc1	114.3	11	18	96.0	108.1	103.5
COc1cc(OC)c(OC)cc1/C=N/N(C)c1ccccc1	133.9	33	54*	147.6	148.3	107.5
CCOc1ccc(-n2cc(C(=O)N3CCN(C)CC3)c3cc(OC)c(OC)cc3c2=O)cc1	98.7	32	7	100.0	98.3	99.7
CCCc1nnc(NC(=O)c2ccncc2)s1	92.3	239*	3	-0.9	83.1	90.6
COc1ccc(CCN2C(=NC(=O)C(C)C)SC3CS(=O)(=O)CC32)cc1 (stereo not drawn)	u	x	8	42.8	100.1	100.8
CN=c1scc(-c2cccs2)n1/N=C/c1ccc(O)c(O)c1O	92.9	12	4	83.3	90.3	86.6
S=c1[nH]nc(-c2ccccc2Cl)n1CC1CCCO1 (stereo not drawn)	110.3	30	52*	103.9	102.5	101.1
COCCNC(=O)Cn1cc(C(=S)N2CCCCC2)c2ccccc21	95.1	19	12	111.0	101.5	100.5
Cc1ccc(-c2ccc(S(=O)(=O)NCC3CCCO3)cc2)cc1 (stereo not drawn)	100.8	11	12	101.4	102.1	101.8
CC(C)(C)c1ccc(C(=O)NNC(=O)c2cccc(Br)c2)cc1	145.7	32	65*	107.3	118.1	108.1
CC(C(=O)NCCS(=O)(=O)c1ccc(Cl)cc1)S(=O)(=O)c1ccccc1 (stereo not drawn)	u	11	11	100.9	100.5	100.4
SMILES	RGS7-Gao reg	GSH fluor	Avidin bead fluor	RGS16-Gao HTS	RGS4-Gao reg	RGS8-Gao
O=C1CSc2ccc(C(=O)NCC(c3ccco3)N3CCCCC3)cc2N1 (stereo not drawn)	113.3	71	50*	77.5	94.3	83.7
N#Cc1cccc(C(c2nnnn2Cc2ccccc2)N2CCCC2)c1 (stereo not drawn)	107.1	36	7	107.1	101.8	102.1
NC(=O)CSc1nnc(-c2ccncc2)n1-c1ccc(Cl)cc1	93.7	23	5	48.6	90.2	86.4
Cc1onc(-c2c(Cl)cccc2Cl)c1C(=O)N=C(N)N1CC(C)OC(C)C1 (stereo not drawn)	u	x	9	96.2	101.4	101.6
COc1ccc(N2CCN(Cc3oc(CO)cc(=O)c3O)CC2)cc1	86.0	250*	8	89.1	87.0	92.8
CC(=O)N1CCC(N(C(=O)Nc2ccc(C)c(C)c2)C2CCCC2)CC1	105.1	18	47*	105.7	103.1	100.7
S=C(Nc1cccc2ccccc12)NN1CCOCC1	115.7	24	47*	115.6	117.5	104.1
CC1(C)CC(NC(=O)c2ccccc2C(=O)NC2CC(C)(C)NC(C)(C)C2)CC(C)(C)N1	96.4	12	9	99.1	98.8	100.9
O=c1cc(-c2ccccc2)[nH]n1-c1nc2ccccc2[nH]1	105.5	25	50*	89.6	94.3	95.9
COc1ccccc1CNC(=O)Cn1cnc2ccccc2c1=O	122.2	234*	6	166.1	130.8	122.8
O=C(NCCN1CCN(Cc2ccc([N+](=O)[O-])cc2)CC1)C(=O)Nc1ccccc1	97.1	33	18	99.2	96.8	99.8
O=C(Cc1ccccc1[N+](=O)[O-])NCc1ccc(Cl)cc1	175.7*[activator]	20	119*	105.3	213.3*[activator]	100.8
CCOC(=O)C1=C(c2ccccc2)O/C(=C(/C#N)C(F)(F)F)S1	136.4	32	59*	101.3	107.7	100.8
O=C(CC(Nc1ccccc1)C(=O)O)c1ccccc1 (stereo not drawn)	94.1	259*	7	95.5	100.7	98.8
O=C(/C=C(\c1ccc(Cl)cc1)n1cncn1)c1ccc(Cl)cc1	97.1	22	11	98.0	96.5	96.5
CC1=CC=CN2CC(O)CN=C12 (stereo not drawn)	104.4	15	26	98.2	106.0	103.0
O=C(Nc1ccc2c(c1)OCO2)C1CCN(C(=O)c2ccc(Cl)cc2)CC1	101.4	25	12	104.7	102.3	100.1
CCOC(=O)c1sc(NC(=O)C2CC2)cc1C	99.6	24	6	100.3	99.5	99.7
